Source: PubChem BioAssay (EPA / NIEHS)
Active and inactive are the calls of the source. Rule for the calls: active = hit-call score of the fitted dose curve at least 0.9, where 1 is the maximum; inactive = score below 0.9.

These molecules were tested against Nuclear respiratory factor 1 (Homo sapiens) (UniProt Q16656) (assay: ATG_NRF1_CIS: Attagene CIS-FACTORIAL HepG2 Assay for human Nuclear Respiratory Factor 1 (NRF1) Orphan Gene (AID 2282987)). Conditions: HepG2 NRF1 cis-element reporter, Attagene multiplex; actives raise or lower the signal.
Protocol: ATG_CIS is a cell-based, multiplexed-readout assay that uses HepG2, a human liver cell line, with measurements taken at 24 hours after chemical dosing in a 24-well plate.ATG_NRF1_CIS is one of 52 assay component(s) measured or calculated from the ATG_CIS assay. It is designed to make measurements of mRNA induction, a form of inducible reporter, as detected with fluorescence intensity signals by Reverse transcription polymerase chain reaction (RT-PCR) and Capillary electrophoresis technology.Data from the assay component ATG_NRF1_CIS was analyzed into 1 assay endpoint. This assay endpoint, ATG_NRF1_CIS, was analyzed with bidirectional fitting relative to DMSO as the negative control and baseline of activity. Using a type of inducible reporter, measures of mRNA for gain or loss-of-signal activity can be used to understand the reporter gene at the transcription factor-level as they relate to the gene NRF1. Furthermore, this assay endpoint can be referred to as a primary readout, because this assay has produced multiple assay endpoints where this one serves a reporter gene function. To generalize the intended target to other relatable targets, this assay endpoint is annotated to the dna binding intended target family, where the subfamily is nuclear respiratory factors.
Human liver HepG2 cells are transiently transfected with multiple reporter transcription units (MRTUs) in 6-well plates using FuGene 6 reagent (Roche; 3 ml FuGene/1 mg DNA). The MRTU constructs are regulated by a cis-regulating element (promoter). […] A major difference between the CIS and TRANS system is that in CIS activities of endogenous TFs are measured, whereas the TRANS assay evaluates changes in activities of exogenous, chimeric NR-Gal4 proteins. […] At the end of 24 hour incubation, total RNA was isolated using TriZol reagent (Invitrogen). The isolated RNA is then reverse-transcribed using oligo(dT) primer and Mo-MLV reverse transcriptase (Invitrogen) with DNAse I (Ambion) treatment for 30 min. The one-tenth of the produced cDNA was amplified by PCR using Taq DNA polymerase (Invitrogen) and two reporter sequence-specific primers. The PCR products were fluorescently labeled by primer extension with 6-arboxyfluorescein (6-FAM) 5'-labeled reporter sequence-specific primer (2 min at 95 C, 20 s at 68 C and 10 min at 72 C) and these products were digested with 5U of HpaI (New England Biolabs) for 2h at 37 C. The fragments were purified using Qiaquick PCR columns (Qiagen), analyzed on an ABI 3130xL genetic analyzer (Applied Biosystems) with peak positions identified by using a set of X-rhodamine (ROX)-labeled MapMarker1000 molecular weight standards (BioVentures). The raw capillary electrophoresis data was processed using Attagraph software (Attagene).

Chain of Nuclear respiratory factor 1 (Homo sapiens) (Q16656 whole entry, looked up): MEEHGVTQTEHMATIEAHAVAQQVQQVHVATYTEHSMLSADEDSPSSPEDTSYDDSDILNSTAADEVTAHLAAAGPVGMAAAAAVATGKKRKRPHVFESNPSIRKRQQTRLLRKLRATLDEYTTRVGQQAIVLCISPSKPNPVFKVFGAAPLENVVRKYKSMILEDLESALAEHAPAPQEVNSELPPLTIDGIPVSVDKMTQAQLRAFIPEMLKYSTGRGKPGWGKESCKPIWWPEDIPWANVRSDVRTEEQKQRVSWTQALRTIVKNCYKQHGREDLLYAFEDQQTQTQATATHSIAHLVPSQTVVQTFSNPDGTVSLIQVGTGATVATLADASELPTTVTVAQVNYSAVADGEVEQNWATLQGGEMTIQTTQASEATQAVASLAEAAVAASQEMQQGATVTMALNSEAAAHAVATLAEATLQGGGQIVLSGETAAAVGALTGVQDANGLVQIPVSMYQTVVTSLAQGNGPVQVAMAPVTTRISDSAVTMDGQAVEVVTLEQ

outcome, inactive:
O=C(O)c1cccc(C(F)(F)F)c1
COCCOCCOCCOCCOCCO
CCOC(=O)c1ccccc1OC
CC1CCC2CC1C2(C)C (stereo not given)
O=C1OC2(c3cc(Br)c(O)c(Br)c3Oc3c2cc(Br)c(O)c3Br)c2c(Cl)c(Cl)c(Cl)c(Cl)c21
COc1ccnc(CS(=O)c2nc3cc(OC(F)F)ccc3[nH]2)c1OC (stereo not given)
CC(C)(C)C(=O)c1ccccc1
O=C1CCCCCCCCCCCCCCO1
CN(C)C(=N)N=C(N)N
OCc1cccnc1
O=C(COc1ccc(Cl)cc1)N1CCN(Cc2ccc3c(c2)OCO3)CC1
CCCCNC(=O)NS(=O)(=O)c1ccc(C)cc1
Cc1c(N(C)C)c(=O)n(-c2ccccc2)n1C
Cc1ccccc1C=O
CCCCCCCCCOC(C)=O
Cc1ncc([N+](=O)[O-])n1C
CC(=O)OCc1ccc2c(c1)OCO2
CCC(C)CCCC(C)(C)O (stereo not given)
CNC[C@H](O)c1cccc(O)c1
CC(C)[C@@H]1CC[C@@H](C)CC1=O
CCC(O)CO (stereo not given)
COCCCOc1ccnc(CS(=O)c2nc3ccccc3[nH]2)c1C (stereo not given)
CCCOCC(C)O (stereo not given)
COc1c(Cl)c(Cl)c(Cl)c(Cl)c1Cl
C[C@H]1C[C@@H]2[C@H]([C@@H](O)C[C@@]3(C)[C@H]2CC[C@]3(O)C(=O)CO)[C@@]2(C)C=CC(=O)C=C12
CO[Si](C)(OC)c1ccccc1
CCCC1CCC(=O)O1 (stereo not given)
O=[N+]([O-])c1cc(C(F)(F)F)ccc1Cl
NC(=O)NC1NC(=O)NC1=O (stereo not given)
NNc1nc(-c2ccc(N)cc2)cs1
C[C@]12CC[C@H]3[C@@H](CCC4=CC(=O)CC[C@@]43C)[C@@H]1CC[C@@H]2C(=O)CO
ClCCCl
CC1=CCC(O)(C(C)C)CC1 (stereo not given)
Cc1cccc(C)c1C
FC1(F)C(F)(F)C(F)(F)C2(F)C(F)(C1(F)F)C(F)(F)C(F)(F)C1(F)C(F)(F)C(F)(F)C(F)(F)C(F)(F)C12F (stereo not given)
CCCCCCCCCCCCSC
Cc1ccc2n[nH]nc2c1
CCC(=O)OCc1ccccc1
Cc1cccc(Nc2ccccc2C(=O)O)c1C
O=CCCc1ccccc1
